According to paper PMC5540273 (PLoS ONE, 2017):

Tests used:
Settings in all cases: concentration: 1 μM, replicates: in singlicate; n = 1
SRPK2 = test system: SRPK2
SRPK3 = test system: SRPK3
STK16 = test system: STK16
STK33 = test system: STK33
STK35 = test system: STK35
STK36 = test system: STK36
STK39 = test system: STK39
SYK = test system: SYK
SgK110 = test system: SgK110
TAK1 = test system: T1, TAK1
T1 construct: gene MAP3K7
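Further: KINOMEscan kinase panel screen.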

Compound	%Inh (SRPK2) [%]	%Inh (SRPK3) [%]	%Inh (STK16) [%]	%Inh (STK33) [%]	%Inh (STK35) [%]	%Inh (STK36) [%]	%Inh (STK39) [%]	%Inh (SYK) [%]	%Inh (SgK110) [%]	%Inh (TAK1) [%]
Cc1ccccc1Cn1ccn2c(=O)cc(N3CCOCC3)nc12 [GSK2269905]	0	0	0	0	0	0	12	23	0	0
Cc1ccc(NC(=O)Nc2ccccc2)cc1-c1ccc(C(=O)Nc2ccncc2)cc1 [GSK1398471]	0	0	9	0	0	0	3	24	0	0
O=c1cc(N2CCOCC2)nc2n(Cc3cccc(Cl)c3Cl)c3ccccc3n12 [GSK2299009]	0	15	31	18	14	0	0	50	0	0
O=C(Nc1n[nH]c2cc(-c3ccsc3)ccc12)C1CC1 [SB-732932]	0	75	23	0	0	2	0	13	0	7
COC(=O)c1cccc(NC(=O)NC2CCN(c3ccnc(Nc4ccc(F)cc4)n3)C2)c1 (stereo not shown) [GSK1379725]	0	0	0	0	0	0	1	17	0	0
COc1cccc(NC(=O)Nc2ccc(C)c(-c3ccc(C(=O)Nc4ccncc4)cc3)c2)c1 [GSK1398474]	0	27	11	0	0	51	33	40	0	0
CCn1c(-c2ccccc2)nc2cnccc21 [SB-733416]	0	5	0	0	7	0	8	17	0	0
Fc1ccc(-c2nn3cccc(F)c3c2-c2ccncc2)cc1 [GW475620]	0	16	0	5	0	28	1	14	0	0
COc1ccc(CSc2nnc(-c3ccc4c(c3)CCO4)o2)cc1	0	0	5	0	0	0	0	0	26	0
CNc1nc(-c2ccc3c(N)n[nH]c3c2)cc(N2C[C@@H](C(=O)NC3CCCCC3)OC[C@H]2C)n1 [GSK2375584]	30	0	16	13	0	22	6	26	0	0
COc1cccc(CNC(=O)NC2CCN(c3ccnc(Nc4ccc(F)cc4)n3)C2)c1 (stereo not shown) [GSK1379723]	0	16	10	0	5	0	10	18	1	0
COc1ccc(CSc2nnc(-c3ccc4ncsc4c3)o2)cc1C(F)(F)F	0	0	15	0	0	0	0	0	25	0
Cc1ccc(NC(=O)c2ccc(Cl)cc2)cc1-c1ccc(C(=O)Nc2ccncc2)cc1 [GSK1398467]	0	0	7	0	0	0	6	3	0	0
COc1ccc(Nc2nccc(NCCNC(=O)Nc3cc(C)ccc3C)n2)cc1 [GSK1379899]	0	10	0	0	0	0	0	24	0	0
CNc1nc(-c2ccc3c(N)n[nH]c3c2)cc(N2C[C@@H](C(=O)Nc3ccccc3)CC[C@H]2C)n1 [GSK2298859]	29	0	13	9	0	0	6	16	0	0
CS(=O)(=O)CCNCc1nc(-c2ccc3ncnc(Nc4ccc5c(cnn5Cc5ccccc5)c4)c3c2)cs1.Cl.Cl [GW569716]	33	9	0	0	0	0	0	13	0	0
CC[C@@H]1CO[C@H](C(=O)Nc2ccccc2)CN1c1cc(-c2ccc3c(N)n[nH]c3c2)nc(NC)n1 [GSK2376236]	0	0	21	2	0	0	0	0	0	6

Compound	%Inh (SRPK2) [%]	%Inh (SRPK3) [%]	%Inh (STK16) [%]	%Inh (STK33) [%]	%Inh (STK35) [%]	%Inh (STK36) [%]	%Inh (STK39) [%]	%Inh (SYK) [%]	%Inh (SgK110) [%]	%Inh (TAK1) [%]
FC(F)(F)c1ccccc1-c1cc(-c2c[nH]nc2-c2ccccn2)ccn1 [GW679396]	0	0	20	0	0	29	7	25	0	4
Cc1ccc(-c2nc(Nc3ccncc3)c3ccccc3n2)s1 [GSK189015]	0	18	12	12	18	0	15	5	0	0
Fc1ccc(-c2nc[nH]c2-c2ccncc2)cc1 [SB-217360]	0	3	14	1	0	0	0	33	15	0
COc1ccc(Nc2nccc(N3CCC(NC(=O)C(C)c4ccc(Cl)cc4)C3)n2)cc1 (stereo not shown) [GSK1379735]	0	34	0	0	7	1	13	25	0	0
Cc1nccc(-c2c(-c3ccc(F)cc3)ncn2CCCN2CCOCC2)n1.Cl [SB-282975]	0	0	0	14	0	10	28	28	26	26
COc1cccc(C2=C(Nc3cc(Cl)c(O)c(Cl)c3)C(=O)NC2=O)c1 [SB-390767]	5	24	11	0	0	0	0	0	0	0
COc1ccc(Nc2nccc(N3CCC(NC(=O)C(C)c4ccc(Cl)cc4)CC3)n2)cc1 (stereo not shown) [GSK1379812]	0	8	10	0	0	18	38	32	27	0
Nc1cccc(-c2ccc3c(N)n[nH]c3c2)n1 [GSK2192730]	0	0	27	0	0	0	1	0	0	43
COc1cc2ncnc(Nc3cccc(Br)c3)c2cc1OC.Cl [GI230329]	40	0	0	0	0	0	5	13	17	0
CCCCc1nn2ncccc2c1-c1ccnc(NC2CC2)n1 [GW684374]	0	0	20	0	0	0	0	0	0	0
O=C1NC(=O)C(c2ccc(Cl)cc2)=C1Nc1cccc(Cl)c1 [SB-317651]	3	8	0	0	0	2	17	0	0	34
CNCc1ccc2nc(NC(=O)c3ccc(C(C)(C)C)cc3)cn2c1	5	0	0	1	0	11	42	2	9	20
Nc1nccc(-c2c(-c3ccc(F)cc3)ncn2C2CCN(Cc3ccccc3)CC2)n1 [SB-219980]	0	0	0	33	79	29	0	0	0	7
COc1ccc(CSc2nnc(-c3ccc4nccn4c3)o2)cc1C(F)(F)F	0	16	3	2	16	10	0	0	0	33
COC(=O)c1cccc(NC(=O)NC2CCN(c3ccnc(Nc4ccc(OC)cc4)n3)C2)c1 (stereo not shown) [GSK1379746]	28	0	8	0	0	0	5	0	0	0
Cc1c(Cn2c3ccccc3n3c(=O)cc(N4CCOCC4)nc23)cccc1C(F)(F)F [GSK2306394]	0	0	11	6	0	0	0	5	0	0
Cc1c(Cn2c(C)c(C)n3c(=O)cc(N4CCOCC4)nc23)cccc1C(F)(F)F [GSK2328680]	45	2	0	65	0	0	0	32	0	0
